# Screening data (PubChem BioAssay)
# A selection: hits, their analogues and other compounds. The true share with any hit is near 6.8%.
# PINK1 expr mod = A Quantitative High throughput Screen to Identify Chemical Modulators of PINK1 Expression; PINK1 immunofluorescence, high-content cytometry, 24 h; Potency, µM (series often up to 76.6 µM), usual class: activators; actives 0.2% (n = 410,000); active means well fitted activation curve with a large enough effect; inconclusive means small, poorly fitted or top-dose-only effect; cell line not stated here; further: nearly all actives have a fitted effect of over 65% in size
#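 Fluorescence from anti-PINK1 antibody, together with nuclear and cell stains, was scanned on a laser-scanning cytometer. Before staining, stable-line cells were incubated 24 hours with compounds at 5 concentrations; primary antibody 12 h at 10 degrees C.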
# KB-3-1 tox = qHTS assay for MDR1-selective chemotherapeutics: Primary screen using the parental adenocarcinoma cell KB-3-1 | KB-3-1 viability, CellTiter-Glo ATP luminescence, 72 h | Potency, µM (highest dose often 46.1 µM), usual class: cytotoxic | actives 1.4% (n = 400,000) | AID 1347075, 2019; further: nearly all actives have a fitted effect of over 60% in size
#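 Luminescent ATP read-out (CellTiter-Glo) measures survival of drug-naive KB-3-1 cells after 72 h compound exposure at 37 °C. Titration series was screened from lowest to highest concentration, with DMSO vehicle plates as background controls.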
# MCF10A rerep = A quantitative high throughput screen for small molecules that induce DNA re-replication in MCF 10a normal breast cells. MCF 10A DNA re-replication, Hoechst nuclear intensity, 48 h. Potency, µM (top dose mostly 46.1 µM), usual class: activators. actives 2.9% (n = 350,000); further: nearly all actives have a fitted effect of over 50% in size
# TSG101-PTAP inh = qHTS Assay for Iinhibitors of HIV-1 Budding by Blocking the Interaction of PTAP/TSG101; Tumor susceptibility gene 101 protein (Homo sapiens), Q99816; Fluorescence polarization, FITC-PTAP peptide / Tsg101 binding; Potency, µM (series often up to 115 µM), most hits filed as inhibitors; 340,000 tested, under 10 active; AID 493005, 2010; active means well fitted inhibition curve with a large enough effect in the main read-out, with a control signal flat, not every such curve was filed as active; inconclusive means small, poorly fitted or top-dose-only effect, or effect the other way, or a change in a side signal; inactive means no such curve, though single readings can be large or run the other way
# Target sequence (Q99816 whole entry, looked up): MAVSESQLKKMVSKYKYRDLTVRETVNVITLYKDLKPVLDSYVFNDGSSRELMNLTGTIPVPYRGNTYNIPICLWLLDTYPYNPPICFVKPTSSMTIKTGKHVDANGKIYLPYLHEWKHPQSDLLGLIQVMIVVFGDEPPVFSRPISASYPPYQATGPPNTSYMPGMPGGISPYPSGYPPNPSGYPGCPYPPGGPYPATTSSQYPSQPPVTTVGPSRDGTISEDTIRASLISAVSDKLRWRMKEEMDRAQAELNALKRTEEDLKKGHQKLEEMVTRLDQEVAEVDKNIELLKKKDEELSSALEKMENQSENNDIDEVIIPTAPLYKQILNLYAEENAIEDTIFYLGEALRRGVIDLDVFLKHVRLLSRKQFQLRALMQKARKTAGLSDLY
#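 Fluorescence polarization binding of Tsg101 binding domain (10 uM final) to FITC-labeled PTAP peptide (50 nM final) in HEPES pH 7.5 buffer with NaCl, Tween 20, EDTA, TCEP. Compounds added before peptide; binding 20 min at RT.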
# KB-V1 cytotox = qHTS assay for MDR1-selective chemotherapeutics: Primary screen using the drug-selected MDR subline cells KB-V1. Potency, µM (titrated, usually from 46.1 µM), most hits filed as cytotoxic. actives 3.4% (n = 400,000). KB-V1 MDR cells viability, CellTiter-Glo, 72 h. AID 1347076, 2019; further: nearly all actives have a fitted effect of over 60% in size
#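 Cells of the MDR subline KB-V1 are plated, dosed with compound at multiple concentrations, and incubated 72 h at 37 degrees C; CellTiter-Glo is then added and luminescence read after 10 min.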
# SW480 rerep = A quantitative high throughput screen for small molecules that induce DNA re-replication in SW480 colon adenocarcinoma cells; actives 1.8% (n = 340,000); Potency, µM (doses to about 46.1 µM), most hits filed as activators; SW480 DNA re-replication, Hoechst DNA content imaging, 48 h; further: nearly all actives have a fitted effect of over 55% in size
#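 Per well, 250 cells were exposed to pinned compound for 48 hr. Nuclear DNA was visualised with Hoechst (40 min, 37 C) and total object intensity recorded by fluorescence scanning.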
# Hits are given with their value; – = inactive; ? = inconclusive; · = no result given; ! = a repeat was not active. Unless noted, the call rests on the fitted dose curve; in most records, active means well fitted curve in the direction sought with a large enough effect; inconclusive means small, poorly fitted or top-dose-only effect, or another doubt; inactive means no such curve, though single readings can be large; an effect the other way counts as inactive or inconclusive.
SMILES,PINK1 expr mod,KB-3-1 tox,MCF10A rerep,TSG101-PTAP inh,KB-V1 cytotox,SW480 rerep
Cc1nc(NCC2CCCO2)nc2c1C(=O)CC(C)C2 (stereo not drawn),–,–,–,–,–,–
CC(C(=O)NC1CCCC1)N(C(=O)c1snc(C(N)=O)c1N)c1ccc2c(c1)OCCO2 (stereo not drawn),–,–,–,–,16µM,–
Nc1c2c(nc3ccc(Br)cc13)N(c1ccccc1)CC2,–,–,14.6µM,–,?,14.6µM
CCOc1ncccc1C(=O)NCc1ccccc1Cl,–,–,0.92µM,–,–,?
CN1CCN(CCC(=O)N2c3ccccc3Sc3ccc(Cl)cc32)CC1,·,–,–,–,–,–
Cc1ncc(S(=O)(=O)c2ccccc2)c(-c2ccccc2)n1,–,–,–,–,–,–
COCCNC(=O)CSC1=N/C(=C/c2ccc(Cl)c(Cl)c2)C(=O)N1c1ccccc1F,–,–,9.2µM,–,–,?
NC(=S)n1[nH]c(-c2ccc([N+](=O)[O-])cc2)c(N=Nc2cccc(Cl)c2)c1=O,13µM,21µM,?,–,?,–
CSc1cccc(NC(=O)CCc2ccccc2)c1,–,–,–,–,–,?
O=C(NCc1ccncc1)C(=O)N/N=C/c1ccc(OCc2ccccc2)cc1,–,–,–,–,–,–
COc1ccccc1C1=NN(C2=NN=C(N)Cc3ncnn32)C(O)(C(F)(F)F)C1 (stereo not drawn),–,–,0.58µM,–,–,–
CN(C)CCCNc1cc(Cl)c(S(=O)(=O)N2CCCCC2)cc1C(=O)O,–,–,2.6µM,–,–,–
COc1ccc(S(=O)(=O)N2c3cc(Cl)ccc3Oc3nc4ccccc4nc32)cc1,–,2.1µM,1µM,–,7.3µM,2.1µM
Cc1ccc(C(=O)NCC(c2cccs2)S(=O)(=O)c2cccs2)cc1 (stereo not drawn),–,20.6µM,·,·,?,·
Cc1c(C(=O)NCc2ccc3c(c2)OCO3)cnn1-c1ncc2c(n1)-c1ccccc1CC2,–,·,·,·,·,·
CSc1ncccc1C(=O)NCC1Cc2cc(-c3cnccn3)cc(Cl)c2O1 (stereo not drawn),–,·,·,·,·,·
Cc1cccn2c(=O)c3cc(C(=O)NC4CCCCC4)c(=N)n(CCN4CCOCC4)c3nc12,–,–,?,–,–,?
CC1CN(c2cc(-c3ccccc3)c3ccccc3n2)CC(C)O1 (stereo not drawn),–,–,–,–,–,–
Cc1ccc(Cn2ccnc2SCC(=O)Nc2ccc3c(c2)OCO3)cc1,–,·,·,·,·,·
O=C1c2ccccc2C(=O)N1CCc1csc(-c2ccccc2)n1,–,?,?,–,16µM,–
Fc1ccc(-n2cc(-c3ccccc3)c3c(NN4CCOCC4)ncnc32)cc1,–,?,?,–,7.3µM,–
CC(c1ccon1)N(C)C(=O)c1cnn(-c2ncc3c(n2)-c2ccccc2CC3)c1C1CC1 (stereo not drawn),–,·,·,·,·,·
CCOc1ccccc1-c1nc(C(N)=O)c2[nH]c(=O)n(-c3ccc(F)cc3)c2n1,–,–,–,–,–,–
O=C(O)c1cccc(-c2noc(-c3ccccc3F)n2)c1,·,·,–,·,·,–
COc1ccc2nc(C)cc(SCC(=O)N/N=C/c3ccc(O)cc3O)c2c1,–,–,6.51µM,–,–,?
SMILES,PINK1 expr mod,KB-3-1 tox,MCF10A rerep,TSG101-PTAP inh,KB-V1 cytotox,SW480 rerep
N#Cc1nc(Cc2cccc3ccccc23)oc1NCc1ccco1,?,–,?,–,?,–
O=C(CC1N=C2c3ccccc3N=C(SCc3ccccc3F)N2C1=O)NCc1ccc2c(c1)OCO2 (stereo not drawn),–,–,·,·,–,·
O=C(NCc1nnc(SCc2ccc(C(F)(F)F)cc2)n1-c1ccccc1)C12CC3CC(CC(C3)C1)C2,?,?,16.4µM,–,16.4µM,–
Nc1c(C(=O)NCc2ccco2)nnn1Cc1ccccc1,–,–,–,–,–,–
CCOC1=C/C(=C/c2c(N)n3nc(-c4ccccc4)sc3nc2=O)C=CC1=O,–,–,26µM,–,–,–
CCCNC(=O)NS(=O)(=O)c1ccc(Cl)cc1,–,–,–,–,–,–
CC(=O)c1cccc(NC(=O)Cn2ccn3nc(-c4ccccc4)cc3c2=O)c1,–,–,·,·,–,·
Cn1c(=O)[nH]c(=O)c2c1nc(N1CCN(CCO)CC1)n2Cc1ccccc1Cl,–,–,0.651µM,–,–,–
CCCN1C(=O)c2ccc(C(=O)Nc3nccs3)cc2C1=O,–,–,–,–,–,–
Cc1csc(=O)n1CC(=O)OCC(=O)c1c(N)n(C)c(=O)n(C)c1=O,–,–,–,–,?,–
Cc1ccc(Oc2ccc(S(=O)(=O)NCC(C)(C)N3CCOCC3)cc2)cc1,–,?,21µM,–,12µM,–
Cc1ccc2c(COC(=O)c3ccccc3Cl)cc(=O)oc2c1,–,–,–,–,–,–
CC(C)C(c1nnnn1C1CCCC1)N1c2ccccc2CC1C (stereo not drawn),–,–,?,–,15µM,?
O=C(CCCN1CCC(O)(c2ccc(Cl)cc2)CC1)c1ccc(F)cc1,–,–,21µM!,–,?,–
O=C(NC1CC1)[C@@H]1C[C@H](Sc2nc3ccccc3[nH]2)CN1CC1CCCCC1,–,·,·,·,·,·
COc1ccccc1[C@@H]1C(c2ccc(F)cc2)=NN(c2ccccc2)[C@H]1C(=O)N1CCOC1=O,–,–,4.1µM,–,–,21µM
CC(C)Oc1ccc(C(=O)Nc2ccc(Cl)c(S(=O)(=O)Nc3ccc(Cl)cc3)c2)cc1,?,?,?,–,5.8µM,?
O=C(c1ccco1)c1nnn(Cc2ccccc2)c1-c1ccccc1,–,–,?,–,23.1µM,–
Cc1ccc(S(=O)(=O)N(C)C)cc1NC(=O)c1ccc(OC(F)(F)F)cc1,–,–,–,–,–,–
COc1ccc(COC(=O)C2=C(C)NC(=O)NC2c2cc(OC)ccc2OC)cc1 (stereo not drawn),–,–,0.52µM,–,–,–
NC(=O)CSc1nc2c(c(=O)n1-c1ccccc1)C1(CCCCC1)Cc1ccccc1-2,–,?,?,–,?,–
CCN(CC)CCn1nc2c3c(cccc3c1=O)-c1ccccc1-2,–,?,–,–,5.8µM,9.2µM
Cc1cc2c(n1-c1ccc(C(=O)NCc3cccc(Br)c3)cc1)CCC(C)C2 (stereo not drawn),–,·,·,·,·,·
Cc1cc(C)cc(NC(=O)Cn2c(=O)oc3cc(S(=O)(=O)N4CCC(C)CC4)ccc32)c1,–,–,16µM,–,–,?
O=C(CCS(=O)(=O)c1ccccc1)N(CCCN1CCOCC1)c1nc2c(F)cccc2s1,–,?,13µM,–,?,23.1µM
CCOC(=O)c1c(C)[nH]c(C(=O)Cn2nnc(-c3ccccc3Cl)n2)c1C,–,–,–,–,–,–
